Consider 19 molecules from PubChem BioAssay (EPA / NIEHS).

As a reminder, the AC50 is the concentration giving half of the maximal activity seen.

Experiment [1] can be described thus: ACEA_ER_80hr: ACEA Biosciences xCELLigence Real-Time Cell Analysis on Estrogen Receptor Agonism for Proliferation (AID 2282667; active = hit-call score of the fitted dose curve at least 0.9, where 1 is the maximum). The note with it: T47D proliferation, impedance (xCELLigence), 80 h. In a few lines:
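Cell-growth kinetics were measured by impedance in T47D cells treated continuously with compound (top 100 uM final, 1:4 steps, 8 points). Activity at 80 h was scored as signal gain over the DMSO baseline.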

The target of experiment [2] is CCAAT/enhancer-binding protein beta (Homo sapiens) (UniProt P17676). The experiment in a line: ATG_C_EBP_CIS: Attagene CIS-FACTORIAL HepG2 Assay for human CCAAT/Enhancer Binding Protein (C/EBP) beta (AID 2282927). The settings on record: HepG2 Attagene cis-factorial transcription factor reporter; actives raise or lower the signal. The procedure, abridged:
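Chemical-treated HepG2 cells (24 h) bearing cis-regulated reporter constructs were processed for total RNA, then reverse transcription, PCR amplification, fluorescent primer extension and fragment analysis; gain- and loss-of-signal were fitted against DMSO.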

Experiment [3] is described as follows: ATG_DR4_LXR_CIS: Attagene CIS-FACTORIAL HepG2 Assay for human Liver X Receptor (LXR), DR4 submotif (AID 2282929). The note with it: HepG2 Attagene DR4 cis-reporter, mRNA transcription; actives raise or lower the signal. The procedure, abridged: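 Transiently transfected HepG2 liver cells; cis-regulated reporters; 24 h dosing. RT-PCR plus CE read-out of reporter mRNA. DMSO baseline, bidirectional curve fitting.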

The target in experiment [4] is Aryl hydrocarbon receptor (Homo sapiens) (UniProt P35869). Nature of the experiment: ATG_Ahr_CIS: Attagene CIS-FACTORIAL HepG2 Assay for human Aryl Hydrocarbon Receptor (Ahr) (AID 2282930). The note with it: HepG2 AhR cis-factorial reporter transcription; actives raise or lower the signal. The procedure, abridged:
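Following 24 h of chemical dosing, transfected HepG2 liver cells with cis-driven reporter units were lysed for RNA; reporter mRNA was quantified via RT-PCR and capillary electrophoresis, and responses fitted bidirectionally from DMSO.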

Experiment [5] in a line: ATG_AP_1_CIS: Attagene CIS-FACTORIAL HepG2 Assay for human Activator Protein 1 (AP-1) (AID 2282931). The note with it: HepG2 Attagene cis-factorial AP-1 reporter mRNA; actives raise or lower the signal. In a few lines: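 We transfected HepG2 cells transiently with a set of cis-regulated reporter transcription units, dosed them for 24 h, and quantified reporter mRNA via RT-PCR and capillary electrophoresis, scoring gain or loss of signal relative to DMSO.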

A short description of experiment [6]: ATG_AP_2_CIS: Attagene CIS-FACTORIAL HepG2 Assay for human Activator Protein 2 (AP-2) (AID 2282932). The note with it: HepG2 AP-2 cis-reporter, Attagene transcription factor profiling; actives raise or lower the signal. In a few lines: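 Bidirectional curve fitting against DMSO was applied to reporter mRNA signals from HepG2 cells 24 h after dosing. Cis-promoter reporter units, transiently transfected, were read by RT-PCR plus capillary electrophoresis.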

Experiment [7] in a line: ATG_BRE_CIS: Attagene CIS-FACTORIAL HepG2 Assay for human Bone Morphogenetic Protein (BMP) Response Element (BRE) (AID 2282933). The settings on record: HepG2 BMP response element reporter, Attagene transcription factor profiling; actives raise or lower the signal. The procedure, abridged:
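After a 24 h chemical treatment, transiently transfected HepG2 cells were lysed for RNA; reporter transcripts were quantified by fluorescent RT-PCR and capillary electrophoresis, normalised to DMSO.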

Experiment [8] addresses Retinoic acid receptor alpha (Homo sapiens) (UniProt P10276). The experiment in a line: ATG_DR5_RAR_CIS: Attagene CIS-FACTORIAL HepG2 Assay for human Retinoic Acid Receptor Alpha (RARE), DR5 submotif (AID 2282934). The settings on record: HepG2 Attagene cis-factorial RARE DR5 reporter, mRNA; actives raise or lower the signal. The procedure, abridged:
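Transfected HepG2 reporter cells are exposed to chemicals for 24 h. Then RNA is extracted and the DR5 element reporter transcript is measured by RT-PCR and capillary electrophoresis, with bidirectional curve fitting relative to DMSO.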

A short description of experiment [9]: ATG_CMV_CIS: Attagene CIS-FACTORIAL HepG2 Assay for human CMV (Internal Marker) (AID 2282928).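 Also: endpoint acts as a background internal control marker rather than a target.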 The note with it: HepG2 CMV promoter reporter, transcription factor profiling; actives raise or lower the signal. The procedure, abridged: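 CMV internal-marker background readout in transiently transfected HepG2 cells bearing cis-regulated reporter units. Reporter mRNA is measured 24 h after dosing by RT-PCR and capillary electrophoresis, with bidirectional fitting against DMSO.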

Results filed as inconclusive are left out. Calls of active or inactive are those of the source. The calls were made as follows, unless noted: active = hit-call score of the fitted dose curve at least 0.9, where 1 is the maximum; inactive = score below 0.9.

Sequence of Retinoic acid receptor alpha (Homo sapiens) (P10276 whole entry, looked up): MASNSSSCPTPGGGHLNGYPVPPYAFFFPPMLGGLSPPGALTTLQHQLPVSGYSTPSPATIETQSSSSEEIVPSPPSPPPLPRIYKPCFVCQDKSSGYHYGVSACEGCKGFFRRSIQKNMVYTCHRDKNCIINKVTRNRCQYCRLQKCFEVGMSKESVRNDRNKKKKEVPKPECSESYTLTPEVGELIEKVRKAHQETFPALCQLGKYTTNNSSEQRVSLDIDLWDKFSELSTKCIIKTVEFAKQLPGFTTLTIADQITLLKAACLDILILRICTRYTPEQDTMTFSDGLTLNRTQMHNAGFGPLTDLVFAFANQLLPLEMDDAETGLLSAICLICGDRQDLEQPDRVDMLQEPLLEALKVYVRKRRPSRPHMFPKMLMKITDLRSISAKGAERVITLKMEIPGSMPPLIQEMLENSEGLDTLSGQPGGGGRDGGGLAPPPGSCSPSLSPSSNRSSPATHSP
Sequence of CCAAT/enhancer-binding protein beta (Homo sapiens) (P17676 whole entry, looked up, the tested form may be a part): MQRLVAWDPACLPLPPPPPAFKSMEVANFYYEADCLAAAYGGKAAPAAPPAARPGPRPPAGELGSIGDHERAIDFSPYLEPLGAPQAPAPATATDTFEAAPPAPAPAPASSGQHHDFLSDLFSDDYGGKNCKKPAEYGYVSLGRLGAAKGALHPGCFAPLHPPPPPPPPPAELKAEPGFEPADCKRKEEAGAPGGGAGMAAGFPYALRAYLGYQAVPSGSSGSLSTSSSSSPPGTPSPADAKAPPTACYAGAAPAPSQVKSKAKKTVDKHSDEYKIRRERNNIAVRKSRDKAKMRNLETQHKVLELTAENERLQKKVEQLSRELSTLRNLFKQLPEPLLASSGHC
Sequence of Aryl hydrocarbon receptor (Homo sapiens) (P35869 whole entry, looked up): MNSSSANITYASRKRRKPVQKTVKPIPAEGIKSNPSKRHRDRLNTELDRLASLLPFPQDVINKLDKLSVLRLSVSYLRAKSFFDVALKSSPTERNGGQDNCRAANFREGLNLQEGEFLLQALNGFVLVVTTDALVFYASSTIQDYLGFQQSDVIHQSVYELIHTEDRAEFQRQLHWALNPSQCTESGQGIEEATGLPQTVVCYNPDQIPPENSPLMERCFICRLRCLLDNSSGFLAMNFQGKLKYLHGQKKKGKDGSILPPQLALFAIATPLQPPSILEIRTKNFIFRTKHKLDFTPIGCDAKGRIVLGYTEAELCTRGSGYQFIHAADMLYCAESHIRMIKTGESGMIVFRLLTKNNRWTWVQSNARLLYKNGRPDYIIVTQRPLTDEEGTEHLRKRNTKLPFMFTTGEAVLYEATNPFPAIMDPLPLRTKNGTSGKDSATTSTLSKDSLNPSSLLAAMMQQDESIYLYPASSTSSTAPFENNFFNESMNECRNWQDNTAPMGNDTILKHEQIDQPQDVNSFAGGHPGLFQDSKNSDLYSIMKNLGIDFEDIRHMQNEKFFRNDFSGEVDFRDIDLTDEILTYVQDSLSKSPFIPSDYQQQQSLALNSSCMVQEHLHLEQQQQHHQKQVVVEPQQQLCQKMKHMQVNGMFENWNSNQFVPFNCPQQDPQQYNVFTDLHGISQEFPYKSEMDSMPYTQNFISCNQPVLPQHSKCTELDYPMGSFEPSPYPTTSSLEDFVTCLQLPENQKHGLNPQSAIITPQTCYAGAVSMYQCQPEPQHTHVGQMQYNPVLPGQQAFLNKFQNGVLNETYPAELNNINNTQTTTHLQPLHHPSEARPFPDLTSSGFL

Regarding `CCCCCCCOC(=O)c1ccccc1C(=O)OCCCCCCC`, the call in experiment [1], in experiment [2], in experiment [3], in experiment [4], in experiment [5] and in [6] was inactive. Moreover, the outcome in experiment [7] and in [8] was inactive.
`FC1CC(F)(F)C(F)(F)C1(F)F` (stereo not given): the call in experiment [1], in experiment [2], in experiment [3], in experiment [4], in [5] and in experiment [6] was inactive. Also, the outcome in experiment [7] and in [8] was inactive.
For `CC/C=C\CCOC(C)=O`, the molecule was called inactive in [1], in experiment [2], in [9], in experiment [3], in [4] and in experiment [5]. For the same molecule, the result in experiment [7] and in experiment [8] was inactive.
With `FC(F)(F)C(F)(F)C(F)(F)C(F)(F)C(F)(F)C(F)(F)C(F)(F)Br`, the result in experiment [1], in experiment [2], in experiment [9], in experiment [3], in experiment [4] and in experiment [5] was inactive. Further, the call in [7] and in experiment [8] was inactive.
On to `CCCCCCC(C)OC(=O)CCCCC(=O)OC(C)CCCCCC` (stereo not given), for which the molecule was classed as inactive in experiment [1], in [2], in [9], in experiment [3], in [4] and in experiment [5]. For the same molecule, the molecule was classed as inactive in [7] and in experiment [8].
For `O=C(O)C(F)(F)C(F)(F)F`, the result in experiment [1], in experiment [2], in experiment [3], in experiment [4], in experiment [5] and in experiment [6] was inactive. The outcome in experiment [7] and in experiment [8] was inactive.
Regarding `N=C(N)C(F)(F)C(F)(F)C(F)(F)C(F)(F)C(F)(F)C(F)(F)C(F)(F)F`, the outcome in experiment [1], in [9], in experiment [4], in experiment [7] and in experiment [8] was inactive. Besides, the concentration at half-maximal activity (AC50) was 111 µM (active) in [2], 211 µM (active) in [3] and 150 µM (active) in experiment [5].
For the molecule `FC(F)(F)C(F)(F)C(F)(F)N(C(F)(F)C(F)(F)C(F)(F)F)C(F)(F)C(F)(F)C(F)(F)F`, the outcome in experiment [1], in experiment [2], in experiment [9], in [3], in experiment [4] and in [5] was inactive. Besides, the outcome in [6], in [7] and in [8] was inactive.
With `C=CC(F)(F)C(F)(F)C(F)(F)C(F)(F)C(F)(F)C(F)(F)C(F)(F)C(F)(F)F`, the outcome in experiment [1], in [2], in experiment [3], in [4], in [5] and in [6] was inactive. Also, the molecule was classed as inactive in experiment [7] and in [8].
Consider `C=CC(F)(F)C(F)(F)C(F)(F)C(F)(F)C(F)(F)C(F)(F)C(F)(F)C(F)(F)C=C`, for which the call in experiment [1], in [2], in [3], in experiment [4], in experiment [5] and in experiment [6] was inactive. Further, the molecule was called inactive in [7] and in experiment [8].
With `OCCCC(F)(F)C(F)(F)C(F)(F)F`, the call in experiment [1], in experiment [2], in experiment [9], in [3], in experiment [4] and in experiment [5] was inactive. Moreover, the outcome in experiment [6], in [7] and in [8] was inactive.
For `C=C(C)C(=O)OCC(F)(F)C(F)(F)C(F)(F)C(F)(F)C(F)(F)C(F)(F)C(F)(F)F`, the molecule was classed as inactive in [1], in experiment [2], in [9], in experiment [3], in experiment [4] and in [5]. Besides, the molecule was classed as inactive in [6], in [7] and in experiment [8].
For `O=C(C=Cc1ccccc1)OCC=Cc1ccccc1`, the molecule was called inactive in experiment [1], in [2], in experiment [4], in experiment [5], in [7] and in experiment [8]. Moreover, the AC50 in experiment [3] was 24.3 µM (active).
As to `CCCCOc1ccc(N)cc1`, the molecule was called inactive in [1], in experiment [2], in experiment [3], in experiment [4], in experiment [5] and in experiment [7]. In experiment [8], the molecule was called inactive.
`FC(F)(F)C(F)(F)C(F)(F)C(F)(F)C(F)(F)C(F)(F)CC1CO1` (stereo not given): the result in experiment [1], in experiment [2], in experiment [3], in experiment [4], in experiment [5] and in experiment [6] was inactive. The result in experiment [7] and in experiment [8] was inactive.
As to `OCC(F)(F)C(F)(F)C(F)(F)F`, the call in experiment [1], in [2], in [3], in experiment [4], in experiment [5] and in [7] was inactive. In addition, in [8], the outcome was inactive.
For `C#C[C@]1(O)CC[C@H]2[C@@H]3CCc4cc(OC)ccc4[C@H]3CC[C@@]21C`, the concentration at half-maximal activity (AC50) was 0.0054 µM (active) in experiment [1] and 48.2 µM (active) in experiment [9]. The outcome in experiment [2], in experiment [3], in [4], in experiment [5], in experiment [6] and in experiment [7] was inactive. In addition, the call in experiment [8] was inactive.
Consider `CNC(=S)NC`, for which the outcome in experiment [1], in experiment [2], in experiment [9], in experiment [3], in [4] and in [5] was inactive. Besides, the result in [6], in [7] and in experiment [8] was inactive.
Consider `O=C(O)C(F)(F)C(F)(F)C(F)(F)F`, for which the outcome in experiment [1], in [2], in experiment [9], in experiment [3], in [4] and in [5] was inactive. Moreover, the molecule was called inactive in experiment [6], in experiment [7] and in experiment [8].
